111 compounds from ChEMBL document CHEMBL4513216, “Probing the Open Global Health Chemical Diversity Library for Multistage-Active Starting Points for Next-Generation Antimalarials” (ACS Infect Dis, 2020) can be followed below.

SMILES strings stand for the structures. Among all 69,000 compounds or so, about 8,600 (12%) showed an effect of 50% or more. This is one part of a sample in which strong results are shown more often than they occur.

This assay relates to Plasmodium berghei. In words: Screen against P. berghei liver stage (PbLuc), transformed with Luciferase, at 10uM. As to conditions: tested at 10 uM. The class given is functional, HepG2.
For the compound `O=C(NCc1nc(C2CC2)no1)N1CCOC(c2ccccc2F)C1` (stereo unspecified), the INHIBITION was found to be 35%. `CN(C)C(=O)N1CCN(C(=O)c2ccccc2)CC2(CNC(=O)C2)C1` (stereo unspecified): the INHIBITION came to -0.804%.

Consider `OCC1(O)CCCN(Cc2noc(-c3ccccc3)n2)CC1` (stereo unspecified), for which the INHIBITION is reported as 41.2%. As to `CC(=O)N1CC(=O)N(c2ccccc2)CC12CCN(CC1CC1)C2` (stereo unspecified), the INHIBITION is on record as 27.9%. To `COc1cc(CCC(=O)NC(C)(C)C)ccc1OCC(F)(F)F` belongs -17.4%.

`Cc1cc(C(F)(F)F)nn1CC(C)C(=O)NC(C)C` (stereo unspecified): the INHIBITION is 42.4%. The value for `CCC(=O)Nc1ccc(C(C)Nc2nc3c(cnn3C)c(=O)[nH]2)cc1` (stereo unspecified) was 28.7%.

On to `CCS(=O)(=O)N[C@H]1CN(CC(C)(C)N2CCOCC2)C[C@@H]1C1CC1`, for which the INHIBITION is reported as 18.5%. The value for `CN(C)CCO[C@@H]1CC[C@H]2[C@H]1OCCN2C(=O)COc1ccccc1` was 22.2%; that for `COc1ccc(-c2nnc(CNCCn3cccn3)o2)cc1` was 23.5%; that for `Cc1ccc(CN2CCc3ncnc(OC(C)C)c3CC2)s1` was -34.6%. The value for `Clc1cccc(-c2noc(CCN3CCN(c4ccncc4)CC3)n2)c1` was 61.8%. The value for `CC(C#N)CN(C)Cc1nc2c(cnn2C)c(=O)[nH]1` (stereo unspecified) was 5.72%; that for `Cc1cc(C)cc(CNC(c2ccccc2)c2nccn2C)c1` (stereo unspecified) was 41.15%; that for `COCCN1C(=O)CCC12CCC(NCc1cccc(C)n1)CC2` (stereo unspecified) was 41%. In the case of `COc1ccccc1CNC(Cc1cccs1)c1nc(C)cs1` (stereo unspecified), the INHIBITION was determined as 47.2%. To `COC(=O)c1ccc(N2CCN(C(=O)c3ccc(O)nc3)C(C)C2)cc1` (stereo unspecified) belongs 2.97%; to `COc1cc(-c2nccn2CCn2cccn2)cc2c1OCO2`, 9.56%. To `Cc1n[nH]c2ncc(CNC3CCN(Cc4ccccn4)CC3)cc12` belongs -20.6%.

Take `Cn1cc(C(=O)N2CCC(c3cc(CCO)n(C)n3)C2)cn1` (stereo unspecified): the INHIBITION is reported as 0.696%. The value for `NC1CCC(NC(=O)c2ccc3nc(-c4ccc(F)cc4)cn3c2)CC1` (stereo unspecified) was 24.7%; that for `CCc1cnccc1C(=O)Nc1ccc(C(N)=O)nc1` was 25.1%. To `N#Cc1ccc(C(=O)N2CCn3cc(CN4CCCCC4)nc3C2)cc1` belongs 52%; to `Cc1cnc(N2C[C@@H]3CN(C4CCOC4)CCC[C@]3(C(=O)O)C2)nc1` (stereo partly specified), 24.9%. The value for `COc1ccccc1CCN[C@@H]1c2ccccc2C2(CCNCC2)[C@H]1O` was 88%; that for `CN(C)[C@H]1CN(C(=O)CCCc2ccc(F)cc2)C[C@@H]1C1CC1` was 28.4%; that for `O=C1CCC(=O)c2oc3ccc(Br)cc3c2N1` was 0.207%.

For the compound `Cn1nnc(NCc2ccccc2OCc2ccc(Cl)cc2)n1`, the INHIBITION was determined as 4.07%. To `CC(=O)N1CCC(c2nc3ccc(-c4cccc(F)c4)cn3n2)CC1` belongs 79.2%; to `CCOCCCNC(=O)C(NC(=O)Cc1cccs1)c1ccccc1` (stereo unspecified), 34.2%. Turning to `CC(C)OCc1nn(C)c2c1CCN(Cc1ccco1)C2`, the INHIBITION worked out at -16.9%. The value for `COC(=O)c1cccc(C(=O)N2CCN(c3cc(Cl)ccc3C)CC2)n1` was 66.4%; that for `COCCN1CCO[C@@H]2CN(Cc3cc(OC)cc(OC)c3)C[C@@H]2C1` was 39.3%; that for `Cc1ccc(CN(CCN(C)C)C(=O)Nc2cc(C(N)=O)ccc2C)s1` was 19.2%. To `O=C(NCCN1CCOCC1)c1ccc(-c2ccc(F)cc2)nc1O` belongs 61.2%; to `Cc1n[nH]c(C)c1CCC(=O)N[C@@H]1CCC[C@@H](Oc2ccccc2)[C@@H]1O`, -18.8%. To `Cc1nccn1-c1cc(CNC(=O)CC2CCCO2)ccn1` (stereo unspecified) belongs 30.6%; to `COc1cc2c(cc1OC)C(=O)C(Sc1nnc(C)o1)C2` (stereo unspecified), 27.5%; to `CCNC(=O)NC(=O)CSC(C)c1ccccc1F` (stereo unspecified), -32.3%.

For the compound `CC(C)c1nnc2n1CC(CNCc1nc3ccccc3o1)CC2` (stereo unspecified), the INHIBITION is 13%. `CN(CCc1cccc2ccccc12)Cc1nc(N)nc(N(C)C)n1`: the INHIBITION is 90.3%. `Cc1cccc2sc(NC(=O)CN3CCCC4(CC3)CNC(=O)O4)nc12` (stereo unspecified): the INHIBITION is listed as 38.7%. To `Cc1nc(C)c(CNCC2CCCn3ccnc32)s1` (stereo unspecified) belongs 28.7%. For `CC(C)n1cnc2c(N3CCCC3)nc(C3CCNCC3)cc21`, the INHIBITION amounted to -3.52%. For `CCN1CC(C(=O)N2CCc3cc(C(N)=O)n(C)c3C2)CC1=O` (stereo unspecified), the INHIBITION worked out at 32.2%. To `NC(=O)C1(CCCc2ccccn2)CCCN(c2ncccn2)C1` (stereo unspecified) belongs -6.3%; to `CCc1nnc2n1CCN(C(=O)c1cc3c(F)cccc3[nH]1)C2`, 21%; to `O=C(c1cc(F)cc2[nH]cnc12)N1CCCCC1Cn1cccn1` (stereo unspecified), 77.4%. With `O=C(Cn1cc(C(=O)O)cn1)Nc1c(Cl)cccc1Cl`, the INHIBITION is on record as 22.6%. The value for `CC(C)N1CCCC(Cc2cncc(Br)c2)CC1` (stereo unspecified) was 51.5%; that for `COCCCN(Cc1cnc(-c2cccs2)nc1)C1CCN(C)CC1` was 13%; that for `CCNCc1ccc(OCc2ccc3c(c2)OCCO3)cc1` was 67.3%. To `O=C(NCC1CCCOC1)c1ccc(-c2ccccc2)[nH]c1=O` (stereo unspecified) belongs -29.1%; to `Cc1nc(CNC(=O)N(C)Cc2cnn(C)c2)cs1`, 15.05%; to `Nc1nc(N)c2c(n1)OC1(CCN(C(=O)CC3CCNCC3)CC1)C2`, -13.13%.

Take `c1csc(COC[C@H]2CCC[C@]23CN(Cc2ccoc2)CCO3)n1`: the INHIBITION came out at 63.7%. To `O=C(c1cccs1)N1CCc2c(nc(N3CCCCC3)[nH]c2=O)C1` belongs 37.6%; to `Cc1cc(N2CCC(NS(C)(=O)=O)CC2)nc(C(C)C)n1`, 49%; to `CCN(c1ccc(C(=O)NCCCN2CCCCC2)cc1)S(=O)(=O)CC`, 21.7%.

Take `Nc1ncccc1CN1CCOCC1CC(=O)NCc1ccccn1` (stereo unspecified): the INHIBITION was found to be 47.6%. The value for `CCOc1ccc(CNC(=O)c2cnc(OC)nc2)cc1` was 52.7%.

As for `CCCN1CCN(c2nc(N)nc3c2nc(C)n3C)CC1`, the INHIBITION stood at 13.1%. The value for `CCC(NS(=O)(=O)c1ccc(C(=O)NC2CC2)cc1)c1cnn(C)c1` (stereo unspecified) was -10.1%.

With `Cn1cc(CN2CCC3(CC2)COC(COc2ccccn2)C3)cn1` (stereo unspecified), the INHIBITION turned out to be 30.3%.

`CN(Cc1cnn(C)c1)C(=O)NCc1nnc2n1CCC2`: the INHIBITION is given as -22.6%. The value for `CC(C)c1sc(Cl)nc1C(=O)N1CCN(c2ccccc2)CC1` was -1.23%; that for `Cc1ncc(C(=O)NCCNC(=O)Cc2cccc(F)c2)s1` was -13.5%; that for `O=C(C[C@@H]1COC[C@H]2CN(CC3CC3)C[C@@H]12)NCc1cccnc1` was 53.4%. To `Cc1nn(C)cc1C(=O)Nc1cccc(CN2CCC(CO)CC2)c1` belongs 44.2%. Regarding `Cc1ccc(NC2CCN(C(=O)c3ccsc3)CC2)nn1`, the INHIBITION was 31.8%.

Regarding `CCn1ncc2c1C(COC)CN(Cc1ccco1)C2` (stereo unspecified), the INHIBITION was 39.2%. The value for `COC1COC2(CCN(c3ccc(C#N)cc3)CC2)C1` (stereo unspecified) was -36.5%.

For the compound `CN1CCC(c2cncc(-c3cccc(Cl)c3)n2)CC1`, the INHIBITION was 19.6%.

Regarding `O=C(NCCCO)c1cc(-c2ccc3c(c2)CCO3)n[nH]1`, the INHIBITION is on record as -49.2%. To `Cc1nc2sc(C(=O)N3CCNC(=O)C3)c(C)c2c(=O)[nH]1` belongs -4.35%; to `Cc1c(CNC(=O)NCc2cccc(-n3cncn3)c2)cnn1C`, -40.4%. The value for `Cn1cc(CN2CCOC(c3cccc(-c4cccc(F)c4)n3)C2)cn1` (stereo unspecified) was 23.9%; that for `Cc1ncsc1C(=O)NCc1cccs1` was 35.8%. The value for `O=C(Cc1c[nH]c(=O)[nH]c1=O)N1CCCCC1CCc1ccccc1` (stereo unspecified) was -28%; that for `Cc1nc(C)n(C2CCCN(C(=O)CCOc3cccc(F)c3)C2)n1` (stereo unspecified) was 33.3%; that for `Cc1occc1C(=O)N1CCO[C@H]2[C@H](OCc3ccccn3)CC[C@@H]21` was 30.3%. Consider `Cc1cc(N2CCN(Cc3cn(C)nc3C)CC2)cc(C2CCNC2)n1` (stereo unspecified), for which the INHIBITION was 18.225%. As for `CN1CC(=O)N(c2cccnc2)CC12CCN(C(=O)C1CCCCC1)C2` (stereo unspecified), the INHIBITION turned out to be 31.2%. Take `c1cnc(N2CCCC(c3cncc(-n4ccnc4)n3)C2)nc1` (stereo unspecified): the INHIBITION is reported as 15.9%.

`O=C(NCCC1CCCCO1)c1coc(COc2ccc(F)cc2)n1` (stereo unspecified): the INHIBITION amounted to 77.8%. With `Cc1nc(COCc2cnc3n2CCN(C(=O)C2CC2)C3C)cs1` (stereo unspecified), the INHIBITION turned out to be 33%.

With `COc1c(C)cnc(CN2CCCCC2CCN2CCOCC2)c1C` (stereo unspecified), the INHIBITION turned out to be 56.1%. To `CCS(=O)(=O)N1CCc2c(COC)cncc2C1` belongs 23.1%; to `Cc1nc(-c2ccc(S(=O)(=O)N3CCSCC3)cc2)co1`, 49.4%; to `O=C(CNCc1ccccc1Cn1cccn1)Nc1cnccn1`, 38.5%. To `CNC(=O)[C@@H]1CC[C@@H]2[C@@H](CCN2C(=O)N(C)C)O1` belongs 58.5%; to `O=C(C1CC(c2cccc(F)c2)=NO1)N1CCc2ccccc21` (stereo unspecified), -12.2%. To `CN(Cc1cccc(OC(F)(F)F)c1)C(=O)Cc1ccon1` belongs 19.5%; to `Cc1noc(C)c1CN1CCC[C@]2(C[C@@H](Oc3ccccn3)CO2)C1`, 87%; to `CSc1cccc(CN(C)C(=O)Cn2ncc(N(C)C)cc2=O)c1`, 4.64%. Take `COCc1noc(CNc2nc(C3CCCC3)nc3c2CCNCC3)n1`: the INHIBITION was determined as -52.2%. The value for `COCCCc1nc(-c2ccc(S(=O)(=O)N3CCCC3)cc2)cs1` was 61%. To `O=C(c1ccno1)N1CC[C@@H]2O[C@H](COCCN3CCCC3)CC[C@@H]21` belongs 4.27%.

Turning to `CN(CCc1cn[nH]c1)C(=O)CCc1ccc(Cl)cc1`, the INHIBITION is on record as 49%. To `Cc1ccc(C(=O)N2CCC(Oc3ccc(C)c(C)c3)CC2)c(=O)[nH]1` belongs 69.65%; to `N#CC(Sc1nnnn1C1CCOCC1)C1CCCCC1` (stereo unspecified), -58.6%; to `CCO[C@@H]1CCN(C(=O)c2cscn2)[C@@H]1Cc1cnn(C)c1`, 37.5%. As to `O=C1CC(N(C(=O)c2ccc(F)c(C(F)(F)F)c2)C2CC2)C(=O)N1` (stereo unspecified), the INHIBITION was determined as 0.914%. To `Cn1cc(C(=O)N2CC[C@@H]3[C@@H]2CCN3Cc2cccc(F)c2)cn1` belongs 43.2%; to `Cc1cccc(N2CCCC2c2nc(C)ncc2CN(C)C)n1` (stereo unspecified), -3.94%. To `CCN(CC)C(CNS(=O)(=O)c1ccc(C(=O)NC)cc1)c1ccco1` (stereo unspecified) belongs 12.6%; to `COc1cc(OC)cc(N2CCC(NC(=O)c3ccc[nH]3)CC2)c1`, 50.5%. `Cc1ccccc1N1CCN(C(=O)CC(C)C)CC1`: the INHIBITION came to 56.5%. To `CCCC(=O)N1Cc2ccccc2CC2(CCN(C)C2)C1` (stereo unspecified) belongs 40%; to `CN(C)C(=O)c1ccc2c(c1)nc(N1CC[C@H](O)C1)n2C`, 51.8%; to `Nc1nnc(CCCNC(=O)c2ccc(C3CCCNC3)cc2)s1` (stereo unspecified), 20.6%.
